Source: PubChem BioAssay
GLP1R ag: agonists of human GLP-1 receptor. HEK293 GLP-1R CRE-luciferase, luminescence, 4-6 h; cells express a hypersensitive GLP-1R form. actives 0.007% (n = 380,000). AID 624172. P43220. Potency, µM (titrated, usually from 45.6 µM), without a hit: at the top dose activation, most hits filed as activators; also: potency is read from the fitted curve at half-maximal effect; % of control where 0% means no effect
TRHR enhancer: TRH receptor (human) allosteric enhancement; AID 493056; actives 0.66% (n = 360,000); P34981; TRHR cells, fluo-8 calcium fluorescence, EC20 TRH enhancement; enhancement, % at 2 µM; in the data active = enhancement above about 30%; also: 0% is about no effect
Target sequence (P34981 whole entry, looked up): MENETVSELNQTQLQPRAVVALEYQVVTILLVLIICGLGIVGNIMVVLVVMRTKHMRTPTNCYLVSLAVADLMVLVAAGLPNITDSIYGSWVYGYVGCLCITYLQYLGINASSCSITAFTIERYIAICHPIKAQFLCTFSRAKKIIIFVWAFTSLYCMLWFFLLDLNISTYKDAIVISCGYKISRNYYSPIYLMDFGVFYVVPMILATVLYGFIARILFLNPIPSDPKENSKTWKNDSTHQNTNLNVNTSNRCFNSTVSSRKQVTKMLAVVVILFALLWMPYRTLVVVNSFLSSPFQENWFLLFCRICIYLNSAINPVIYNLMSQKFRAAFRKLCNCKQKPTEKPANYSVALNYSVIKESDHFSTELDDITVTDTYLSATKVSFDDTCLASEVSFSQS
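TRHR-expressing cells loaded with fluo-8 calcium dye were read kinetically (ex 480/em 530) during compound addition, then stimulated with an EC20 of TRH (10 nM final). Enhancement of the Gq-mediated intracellular calcium response was scored.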
GLP1R inv ag: GLP-1 receptor (human) inverse agonism; P43220; HEK293 GLP-1R CRE-luciferase, luminescence, 24 h; GLP-1R form is constitutively active; Potency, µM (highest dose often 38.3 µM), without a hit: top-dose activity change, negative = inhibition, hits mostly inhibitors; actives 1.6% (n = 410,000); AID 624417; also: potency is read from the fitted curve at half-maximal effect; % is scaled to controls: 0 for no effect and ±100 for the full control effect; nearly all actives have a fitted effect of over 55% in size
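HEK293 cells stably co-expressing constitutively active GLP-1R and a cAMP-responsive luciferase reporter were seeded in DMEM with 10% Nu serum, given compounds after 12 h, and incubated 24 h at 37 deg C. Luminescence was then read.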
PTHR1 agonist: PTHR1 (human) receptor agonism; actives 0.075% (n = 410,000); Q03431; Potency, µM (highest dose often 115 µM), for the others: at the top dose activation, actives largely listed as activators; HEK293 GP2 PTHR1 cells, GloSensor cAMP luminescence, 1 h; also: potency is read from the fitted curve at half-maximal effect; nearly all actives have a fitted effect of over 55% in size
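HEK-293-derived GP2 cells expressing PTHR1 and a GloSensor cAMP reporter, 3,000/well, plated overnight, given luciferin plus IBMX (each 0.5 mM as added) for 1 h at 37 °C, then compound for 1 h at 37 °C. Luminescence was read after 15 min at room temperature.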
TRHR agonist: agonists of human TRH receptor; P34981; TRHR cells, calcium flux fluo-8, FDSS agonist mode; activation, % at 2 µM; actives 0.18% (n = 360,000); in the data active = activation above about 30%; also: 0% is about no effect
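Fluo-8-loaded TRHR cells; 10 s baseline, compound added, kinetic Ca2+ fluorescence read 1/s, agonist mode.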
HEK293 tox: cytotoxicity in counter-screen for GLP-1R inverse agonists; HEK293 cAMP-luciferase reporter cells, luminescence, 24 h; Potency, µM (doses to about 38.3 µM), for inactives: at the top dose activity change, negative = inhibition, hits mostly inhibitors; actives 0.13% (n = 410,000); AID 624418;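 also: loss of luciferase light is scored as toxicity; potency is read from the fitted curve at half-maximal effect; % is scaled to controls: 0 for no effect and ±100 for the full control effect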
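1536-well qHTS counterscreen of the MLSMR; 200 cells/uL, 12 h pre-incubation, 23 nL cpd, 24 h at 37 deg C 5% CO2, luciferase detection reagent, 12 min RT, luminescence. Inhibition = undesired.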
Starred values were filed as active, the others as inactive; i = inactive; ? = inconclusive; nt = not tested or not shown; [ ] = dose if it differs, or a comment. A selection: hits, their analogues and other compounds. The true share with any hit is near 2.4%. Unless noted, calls follow the shape of the dose curve; as a rule, active = well fitted curve in the direction sought with a large enough effect; inconclusive = small, poorly fitted or top-dose-only effect, or another doubt; inactive = no such curve, though single readings can be large; an effect the other way counts as inactive or inconclusive.

SMILES	GLP1R ag	TRHR enhancer	GLP1R inv ag	PTHR1 agonist	TRHR agonist	HEK293 tox
CCn1c(N2CCN(Cc3ccc([N+](=O)[O-])cc3)CC2)nc2ccccc21	2.0%	1.4	?	-30.7%	-0.6	-25.9%
CCCn1c(NC(=O)c2ccccc2)nc2ccccc21	6.0%	0.1	11.2µM*	-28.1%	0.3	?
N#C/C(=C/c1ccc(N2CCCCC2)o1)C(=O)Nc1ccc2ccccc2c1	-5.0%	-13.8	?	-44.1%	106.4*	-5.6%
CCc1ccc(OCC(=O)N2CCN(c3ccccc3F)CC2)cc1	-0.1%	-1.6	?	-10.8%	0.8	4.6%
N#Cc1ccccc1NC(=O)CSc1nc(-c2ccccc2)cc(C(F)(F)F)c1C#N	nt	-2.7	1.3%	-93.3%	41.6*	12.1%
Cc1cccc(OCc2nnc(SCC(=O)NCC3CCCO3)n2C)c1 (stereo not given)	8.4%	37.0*	6.9%	i	-0.4	5.7%
CCOc1cc(/C=C/C(=O)c2ccc(OC)c(CN3CCOCC3)c2)cc(Br)c1O	10.4%	-7.3	?	-23.1%	39.6*	8.6%
COc1ccc(S(=O)(=O)Nc2cc3c4c(oc3c3ccccc23)CCCC4=O)cc1	4.4%	2.3	5.01µM*	-0.4%	-1.1	?
COCCCN1C(=O)C(=O)/C(=C(/O)c2ccc(S(=O)(=O)N3CCOCC3)cc2)C1c1ccc(C)cc1 (stereo not given)	-16.7%	1.8	11.1%	i	0.4	-9.7%
C=CCN(CC(=O)NC1CCS(=O)(=O)C1)S(=O)(=O)c1ccccc1C(F)(F)F (stereo not given)	1.1%	30.9*	17.5%	i	2.3	-6.3%
COc1ccc(/C=C/C(=O)C2CC2)cc1Cn1nc(C)c([N+](=O)[O-])c1C	6.8%	37.5*	-5.4%	-16.9%	-0.7	-4.5%
CCc1ncc(C(O)c2ccc(Cl)cc2)n1Cc1ccccc1 (stereo not given)	-8.0%	nt	8.91µM*	-18.7%	nt	-4.2%
COc1ccc(-c2c(C)nn3c(N4CCC5(CC4)OCCO5)cc(C)nc23)cc1OC	9.5%	1.1	16.1%	-13.9%[57.5 µM]	0.0	-12.5%
CN(Cc1ccccc1)C(=O)C(=O)c1c[nH]c2ccccc12	-0.7%	nt	?	i	nt	0.0%
Cc1c(S(=O)(=O)NCCc2ccccc2)c(=O)n(C)c(=O)n1C	9.3%	-8.1	15.5%	i	0.1	5.0%
COCC#Cc1ccc2c(c1)O[C@@H](CN(C)S(=O)(=O)c1cccc(F)c1)[C@@H](C)CN([C@H](C)CO)S2(=O)=O	9.3%	nt	9.7%	-20.4%	nt	-9.5%
COCCNC(=S)NN=C1CCCCC1	-1.5%	-3.9	-8.8%[7.66 µM]	9.4%	0.0	-0.9%[7.66 µM]
COc1cc(OC)cc(C(=O)Nc2ccc(S(=O)(=O)N(C)C)cc2)c1	-11.0%	3.3	0.9%	-11.2%[57.5 µM]	0.5	0.4%
O=C(Nc1ccc(OCC(F)(F)C(F)F)c(C(F)(F)F)c1)c1ccc(Cl)cc1	-9.4%	nt	3.55µM*	-12.7%[57.5 µM]	nt	-20.9%
O=C(OCc1ccccc1)/C(=C/c1cccc(Br)c1)NC(=O)c1ccco1	-3.4%	-3.2	10µM*	-36.8%	0.1	12.0%
CCOC(=O)c1c(C)c(C(=O)NCc2ccc(Cl)cc2)c(C)n1C	0.8%	34.8*	-0.9%	4.4%	0.2	4.7%
CCC(=O)Nc1sc2c(c1C(N)=O)CCN(Cc1ccccc1)C2	12.8%	-3.3	23.6%	-23.7%	38.6*	422.9%
COc1ccc(C(C(=O)NC(C)(C)C)n2c(=O)c(-c3cc4ccccc4[nH]3)nc3ccccc32)cc1 (stereo not given)	nt	nt	10µM*	-11.1%	nt	i
Cc1cc(=O)n2ccccc2c1C#N	-1.7%	-5.4	5.2%	-10.8%[57.5 µM]	0.8	91.0%
COc1ccc2c(c1)CCN1C2CCN2C(=O)CCC21 (stereo not given)	11.3%	4.7	-4.9%	i	-1.5	-4.8%
SMILES	GLP1R ag	TRHR enhancer	GLP1R inv ag	PTHR1 agonist	TRHR agonist	HEK293 tox
CCN(CC)CCn1c2ccccc2c(=O)c2c(O)ccc(O)c21	15.4%	nt	129.6%	i	nt	-19.6%
CC1CCN(c2ccc(C(=O)Nc3ccc4c(c3)OCO4)cc2[N+](=O)[O-])CC1	0.7%	1.5	6.31µM*	-35.9%	-0.1	-25.0%
COC(=O)c1cccc(NC(=O)CSc2nnc(C)n2C)c1	6.5%	-4.3	2.2%	i	0.3	-1.3%
COCCN1CCC(CNCc2cn[nH]c2-c2ccc(C)c(C)c2)C1 (stereo not given)	16.1%	18.0	?	-22.8%	0.0	-17.5%
Cn1c(SCC(=O)NCC2CCCO2)nnc1-c1ccc(S(=O)(=O)N2CCCC2)cc1 (stereo not given)	0.2%	37.6*	11.5%	-14.3%	0.1	0.4%
O=C(c1ccco1)N1CCN(S(=O)(=O)c2ccc(C3CCCCC3)cc2)CC1	-0.5%	-7.0	19.0%	-21.2%	-0.8	-3.0%
CC(NC(=O)CSc1n[nH]c(-c2ccccc2Cl)n1)c1nc2ccccc2n1C (stereo not given)	nt	-1.9	1.2%	?	-0.5	-1.7%
Cc1ccc(-n2nnc(-c3nsc(NC(=O)c4ccc(C)c(C)c4)n3)c2C)cc1	nt	17.0	2.8%	13.3%	1.5	4.1%
CCOc1ccc(NC(=O)CN(C)C(=O)c2ccc3nc(CC)c(CC)nc3c2)cc1OCC	5.0%	-0.1	12.7%	i	-1.3	-3.5%
O=C(COC(=O)c1ccccc1NC(=O)C1CC1)c1ccc2c(c1)OCCO2	nt	-25.0	nt	nt	0.4	nt
CCOc1ccccc1N=C1SC(CC(=O)Nc2ccc(OC)cc2OC)C(=O)N1CCC1=CCCCC1 (stereo not given)	0.1%	4.4	2.82µM*	-18.8%	-1.0	2.3%
CCOC(=O)/C(C#N)=C/c1ccc(-c2ccc(Br)cc2)o1	nt	36.8*	8.6%	-23.5%	9.3	1.8%
CC1C/C(=N\NC(N)=S)c2cc(Cl)ccc2S1 (stereo not given)	-16.0%	1.8	?	-15.7%	-0.4	2.24µM*
O=C(Cc1nnc(CNC(=O)c2ccccc2)o1)Nc1cc(C(F)(F)F)ccc1Cl	nt	-0.4	nt	nt	0.1	nt
CSc1cccc(NC(=O)C(=O)NCc2ccccc2)c1	4.8%	-0.8	6.8%	-14.0%	-0.3	-2.9%
Cc1ccc(-c2cc(C(F)F)n3ncc(C(=O)N4CCN(c5ccccn5)CC4)c3n2)cc1	0.5%	8.2	6.31µM*	-16.8%	0.3	5.0%
O=C(O)c1ccc(NCc2cccnc2)c([N+](=O)[O-])c1	-2.8%	9.3	6.1%	?	0.3	-16.0%
